Laboratory results published in PubChem BioAssay AID602429 (Sanford-Burnham Center for Chemical Genomics, 2012).
Screen size: about 360,000 compounds; about 1,200 (0.33%) were called active. No stated cut-off is given here; in the data, active means inhibition above about 37%; inactive means the rest. The full list was thinned out, with actives kept by preference.

Target: Small ubiquitin-related modifier 1 (Homo sapiens) (UniProt P63165)
Experiment: SUMO1 binding to interaction partners, disruption – biochemical, uHTS, primary screen (AID 602429)
Details: SUMO1 binding to a labelled peptide, TR-FRET, 1 h; at 20 µM; stronger effect = higher value

Sequence of Small ubiquitin-related modifier 1 (Homo sapiens) (P63165 whole entry, looked up): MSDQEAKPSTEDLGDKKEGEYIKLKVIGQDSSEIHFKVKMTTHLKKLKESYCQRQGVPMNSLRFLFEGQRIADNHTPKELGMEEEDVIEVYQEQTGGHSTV

Row | SMILES | inhibition
1 | Nc1c(Cl)cc(S(N)(=O)=O)cc1S(N)(=O)=O | -2.85% (inactive)
2 | CCCn1c(N)c(C(=O)CSc2nc3ccccc3c(=O)n2-c2ccc(OC)cc2)c(=O)[nH]c1=O | 46.9% (active)
3 | C=C1c2c(Cl)ccc(O)c2C(O)=C2C(=O)[C@]3(O)C(O)=C(C(N)=O)C(=O)[C@@H](N(C)C)[C@@H]3[C@@H](O)C12 (stereo partly specified) | 62.7% (active)
4 | Cc1ccc(CCN2CC(C(=O)O)CC2=O)cc1 (stereo unspecified) | 0.0169% (inactive)
5 | COc1cc(C2C3C(=O)N(c4ccccc4)C(=O)C3ON2c2ccccc2)ccc1O (stereo unspecified) | 5.72% (inactive)
6 | COc1ccc(-n2nnnc2SCC(=O)NCc2cccs2)cc1 | 43.1% (active)
7 | CC(=O)O[C@H]1CC[C@@]2(C)[C@@H](CC[C@@H]3[C@@H]2CC[C@]2(C)[C@@H](C(C)(C)O)C[C@@H]32)C1 | 1.55% (inactive)
8 | Cc1ccc(NC(=O)c2oc(=O)c3ccccc3c2-c2ccccc2)c(C)c1 | 3.85% (inactive)
9 | CC(C)(C)NC(=O)C(c1ccco1)N(Cc1ccc2c(c1)OCO2)C(=O)Cn1nnc2ccccc21 (stereo unspecified) | 1.87% (inactive)
10 | Cc1ccc(NC(=O)Cn2sc3ccccc3c2=O)cc1 | 5.66% (inactive)
11 | CCOc1cccc2c1OC1(CCCCC1)N1N=C(c3cccnc3)CC21 (stereo unspecified) | -1.86% (inactive)
12 | COc1ccc(-c2c(-c3ccc(OC)cc3O)nc(C)nc2C(F)(F)F)cc1 | 3.81% (inactive)
13 | Cc1noc(C)c1-c1nc(CSc2ccc(Cl)cc2)no1 | 1.71% (inactive)
14 | C#CC(C)(C)NC(=O)c1cnc(-c2ccccc2)nc1-c1ccccc1 | 1.04% (inactive)
15 | C=CCNC(=S)NNc1ncnc2sc3c(c12)CC(C)(C)OC3 | -4.03% (inactive)
16 | O=C(COc1coc(CN2CCN(c3ccccc3)CC2)cc1=O)N1CCc2ccccc21 | -4.23% (inactive)
17 | COCCOC(=O)c1c(C)oc2cc(Br)c(OCC(N)=O)cc12 | -1.35% (inactive)
18 | Cc1ccc(S(=O)(=O)N2CCN(C(=O)Cn3c(=O)cnc4ccccc43)CC2)c(C)c1 | -18.5% (inactive)
19 | Cn1c(SCC(=O)Nc2ccc(N3CCOCC3)cc2)nnc1C(F)(F)F | 3.07% (inactive)
20 | Cn1c2ccccc2c(=O)c2c(=O)n(Cc3ccco3)c(COc3ccccc3)nc21 | 42.3% (active)
21 | Cc1ccc(NC(=O)Cn2cccc2C2=NC(c3ccccc3)CO2)c(C)c1 (stereo unspecified) | -4.14% (inactive)
22 | O=C(Nc1ccccc1)c1ccccc1NC(=O)C(F)(F)F | -1.22% (inactive)
23 | CC(=O)c1c(C)[nH]c(C(=O)CN2C(=O)NC(C)(C)C2=O)c1C | -2.31% (inactive)

Row | SMILES | inhibition
24 | O=C(Nc1ccccc1Cc1ccccc1)c1ccc2c(c1)SC1=NS(=O)(=O)CCN12 | 28.2% (inactive)
25 | Cc1cc(C)n2nc(C(=O)OC(C)C(=O)c3cc(C)c(C)cc3C)nc2n1 (stereo unspecified) | 1.78% (inactive)
26 | CCOc1ccc(-n2c(SCC(=O)Nc3cc(C(=O)O)ccc3Cl)nc3ccccc3c2=O)cc1 | 19.1% (inactive)
27 | CCOC(=O)Cn1nnnc1C | 4.96% (inactive)
28 | COc1cc(NC(=O)c2ccc(CNc3c(N4CCCC4)c(=O)c3=O)cc2)cc(OC)c1OC | 48.9% (active)
29 | O=C1C2C3C=CC(C4CC34)C2C(=O)N1c1nccs1 (stereo unspecified) | 0.623% (inactive)
30 | Nc1ccc2nc3c(=O)[nH]c(=S)[nH]c3nc2c1 | 92.6% (active)
31 | Cc1c(CCC(=O)O)c(=O)oc2c(C)c(OCc3ccccc3Cl)ccc12 | 56.6% (active)
32 | O=C(Nc1cccnc1)c1ccc(Cl)cc1[N+](=O)[O-] | -24.2% (inactive)
33 | O=C(Nc1ccc(C2CC2(Cl)Cl)cc1)c1cccc([N+](=O)[O-])c1 (stereo unspecified) | -19.7% (inactive)
34 | COc1cc(NC(=O)C2=CC(c3ccco3)=NS(=O)(=O)N2C)cc(OC)c1OC | -26.3% (inactive)
35 | O=C(Cn1nnc(-c2ccccc2)n1)N/N=C/c1ccc(-c2ccc(Cl)cc2)o1 | 7.31% (inactive)
36 | CCOC(=O)Cn1c2c(c(-c3ccccc3OC)cc1=O)CCCC2 | -0.83% (inactive)
37 | OC(COc1ccc2c(c1)CCC2)CN1CCN(c2cccc(Cl)c2)CC1 (stereo unspecified) | 0.823% (inactive)
38 | O=C(Nc1ccc(N2CCN(C(=O)c3cccs3)CC2)cc1)c1cccnc1Cl | -1.91% (inactive)
39 | CCN1CCCC1CNC(=O)c1cc2c(=O)n(C)c3ccccc3c2n1C (stereo unspecified) | 46.4% (active)
40 | CN(Cc1ccco1)S(=O)(=O)c1nnc(NC(=O)c2ccccc2)s1 | 6.06% (inactive)
41 | CCCCCCC(=O)Nc1nc(C)c(-c2csc(Nc3cccc(OC)c3)n2)s1 | 40.2% (active)
42 | COc1cccc(NC(=O)COc2cccnc2[N+](=O)[O-])c1 | -32.4% (inactive)
43 | C/C=C\C=C\C(=O)N1CC2(CC(c3cccc(NC(=O)/C(C)=C\C)c3)=NO2)C[C@H]1C(N)=O (stereo partly specified) | -1.81% (inactive)
44 | O=C(NCCCN1CCOCC1)c1ccccc1NS(=O)(=O)c1ccc(F)cc1 | 2.97% (inactive)
45 | COC(=O)c1cc2occc2n1Cc1nc(-c2ccccc2C)oc1C | 0.0493% (inactive)
46 | Cc1ccsc1/C=N/n1c(=S)[nH]nc(C)c1=O | -0.0625% (inactive)

Row | SMILES | inhibition
47 | COc1ccc(-c2csc(C(O)c3cccc(Cl)c3)n2)cn1 (stereo unspecified) | -2.47% (inactive)
48 | O=C(CCl)N(Cc1cccc([N+](=O)[O-])c1)c1cccc(Cl)c1 | -8.32% (inactive)
49 | Cc1nnc(SCC(=O)Nc2ccc(S(=O)(=O)Nc3ccc(Cl)nn3)cc2)s1 | 25.2% (inactive)
50 | Cc1nnc(NC(=O)CSc2nc(C3CCCCC3)nc3ccccc23)s1 | -2.49% (inactive)
51 | Nc1ccc2[nH]c(=S)sc2c1 | 65% (active)
52 | CC(=O)c1nn(-c2ccccc2)c(=Nc2ccccc2)cc1C | -14.6% (inactive)
53 | CCCC(C(=O)n1nc(C)cc1C)C(NS(=O)(=O)c1ccc(C)cc1)c1ccccc1 (stereo unspecified) | -1.84% (inactive)
54 | Cc1ccc(NC(=S)NC(NC(=O)Cc2cccc3ccccc23)C(Cl)(Cl)Cl)cc1 (stereo unspecified) | 0.772% (inactive)
55 | O=C(NCc1ccccc1)c1ccc(CNc2c(N3CCCC3)c(=O)c2=O)cc1 | -2.77% (inactive)
56 | N#C/C(=C/c1cccc([N+](=O)[O-])c1)c1nnc2n1CCCCC2 | -13.1% (inactive)
57 | COc1ccc2c(C)c(CCC(=O)NC3CC3)c(=O)oc2c1C | 1.06% (inactive)
58 | O=C(c1ccc2c(c1)OCCO2)C1CCN(S(=O)(=O)c2cccc(F)c2)CC1 | -0.625% (inactive)
59 | Cn1c(N)c(C(=O)COC(=O)/C=C/c2ccc(OC(F)F)cc2)c(=O)n(C)c1=O | -2.46% (inactive)
60 | COc1ccc(CCNC(=O)C(=O)Nc2ccc3nc4n(c(=O)c3c2)CCCCC4)cc1OC | -4.72% (inactive)
61 | CCCCCCCCn1c2c(c(=N)c3c1CCC3)CCCC2 | -1.62% (inactive)
62 | Cc1onc(-c2ccccc2)c1C(=O)NNC(=S)NC(=O)c1ccc(F)cc1 | 61.3% (active)
63 | COC(=O)c1sccc1NN1C(=O)c2ccccc2C1=O | -2.44% (inactive)
64 | COc1ccc2[nH]c3c(C)c4cc[n+](C)cc4c(C)c3c2c1 | 61.3% (active)
65 | Cc1nc([N+](=O)[O-])c(NCCCO)n1Cc1ccccc1 | -1.9% (inactive)
66 | CCCn1c(N)c(C(=O)CSc2nnc3n2CCCCC3)c(=O)[nH]c1=O | 8.44% (inactive)
67 | CCn1c(O)c2ccc(C(=O)N=NC(=O)c3cccnc3)cc2c1O | -19.8% (inactive)
68 | O=C(Cn1cnc2ccccc21)N/N=C/c1ccco1 | -6.39% (inactive)
69 | O=C(Nc1cccc2c1CCCC2)c1ccc(F)cc1 | -0.657% (inactive)

Row | SMILES | inhibition
70 | O=C(Nc1cc2c3c(c1)C1CCCC1CN3CC1CCCC21)c1ccc([N+](=O)[O-])cc1 (stereo unspecified) | -12.8% (inactive)
71 | Cc1ccccc1C(=O)Nc1cccc(-c2nnc(SCC(=O)O)n2C)c1 | 3.31% (inactive)
72 | COc1ccc(-c2oc3ncn(Cc4ccco4)c(=N)c3c2-c2ccc(OC)cc2)cc1 | -9.5% (inactive)
73 | O=C(Cn1c(=O)n(Cc2ccco2)c(=O)c2ccccc21)NCC1CCCO1 (stereo unspecified) | 4.85% (inactive)
74 | CCOc1ccc(NC(=O)c2ccc(NC(=O)COC(=O)c3ccc(NC(=O)CC#N)cc3)cc2)cc1 | 58.6% (active)
75 | C/C(CC(=O)NC(C)c1ccccc1)=N\NC(N)=S (stereo unspecified) | -2.76% (inactive)
76 | Cc1ccc2[nH]c3c(=O)n(Cc4ccccn4)cnc3c2c1 | 2.63% (inactive)
77 | O=C(N/N=C/c1ccco1)c1ccc(C(=O)N/N=C/c2ccco2)o1 | 36.6% (active)
78 | O=C(Nc1ccccc1)c1ccccc1Br | 41.9% (active)
79 | COc1ccc([N+](=O)[O-])cc1NC(=O)CC1SC(=Nc2cccc(C)c2C)N(/N=C(\C)c2ccc(C)cc2)C1=O (stereo unspecified) | -1.72% (inactive)
80 | CC1CCCC(NC(=O)CSc2nccn2C)C1C (stereo unspecified) | -1.19% (inactive)
81 | COc1ccc2c(-c3ccccc3)cc(SCC(=O)N(C)C3CCS(=O)(=O)C3)nc2c1 (stereo unspecified) | 0.193% (inactive)
82 | COc1ccccc1CC(NC(C)=O)C(=O)NC1CCN(C(=O)Nc2ccccc2Cl)CC1 (stereo unspecified) | 0.952% (inactive)
83 | Cc1cc(C)c(-c2csc(NC(=O)CCCc3nc4ccccc4c(=O)[nH]3)n2)c(C)c1 | 0.192% (inactive)
84 | O=C(O)c1ccc(S(=O)(=O)c2ccccc2)s1 | 2.5% (inactive)
85 | C=Cc1ccc(C(=O)N2CCCC(CCC(=O)N3CCN(c4ccccn4)CC3)C2)cc1 (stereo unspecified) | 58.2% (active)
86 | C=C(C)C(=O)Nc1cccc(C2=NOC3(C2)C[C@H](C(N)=O)N(C(=O)C(c2ccccc2)c2ccccc2)C3)c1 (stereo partly specified) | 61.6% (active)
87 | COc1nc(Oc2ccc(=O)n(C)n2)nc(N(C)C)n1 | -2.1% (inactive)
88 | O=C(Nc1ccccc1C(=O)N1CCCCC1)c1ccco1 | -3.94% (inactive)
89 | COc1ccc(CC(=O)Nc2ccc(-c3nnc(-c4ccc(C)cc4)o3)cc2)cc1 | 52% (active)
90 | COc1ccc(NC(=O)CN(C)C(=O)c2cc(C3CC3)nn2-c2ccccc2)cc1 | -1.85% (inactive)
91 | COc1ccccc1NC(=O)C1=C(C)Nc2nc3ccccc3n2C1c1cccs1 (stereo unspecified) | -1.24% (inactive)
